# Laboratory results from article PMC7862700, “An all-to-all approach to the identification of sequence-specific readers for epigenetic DNA modifications on cytosine”.
# Key:
# Experiment in all cases: DAPPL (digital affinity profiling via proximity ligation, sequencing); 10 mM Tris-HCl pH 7.5, 50 mM NaCl, 1 mM DTT, 4% glycerol, room temperature, 30 min; GST-TFs on glutathione beads, 16-mer random dsDNA library, 0.1% formaldehyde crosslink after washing; high values mean tight binding
# Details in all cases: protein: recombinant; tags: N-terminal GST; dsDNA, one strand shown
# FLI1 = molecular target: T1, FLI1 (Homo sapiens, UniProt Q01543 1-452)
# T1 sequence: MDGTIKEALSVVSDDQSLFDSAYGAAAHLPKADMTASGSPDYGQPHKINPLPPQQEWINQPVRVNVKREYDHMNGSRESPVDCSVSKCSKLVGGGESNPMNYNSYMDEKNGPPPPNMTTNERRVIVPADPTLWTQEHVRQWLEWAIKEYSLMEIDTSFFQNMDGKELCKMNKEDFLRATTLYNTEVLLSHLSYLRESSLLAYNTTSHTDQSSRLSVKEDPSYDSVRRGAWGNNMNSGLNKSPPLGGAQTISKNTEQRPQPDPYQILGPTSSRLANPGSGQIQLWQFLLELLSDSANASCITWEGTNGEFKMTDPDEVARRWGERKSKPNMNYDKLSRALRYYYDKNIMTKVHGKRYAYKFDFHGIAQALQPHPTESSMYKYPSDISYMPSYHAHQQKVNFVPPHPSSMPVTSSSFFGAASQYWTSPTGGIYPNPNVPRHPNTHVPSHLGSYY
# Procedure, shortened: (§1)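 The binding signal reported is, for every hexamer, its read frequency for a factor over its read frequency for the tag-only sample. Reads came from pools of yeast-expressed, GST-fused human transcription factors on glutathione beads, barcoded with DNA and mixed with that sample, which were incubated with 200 nmole of a random double-stranded 16-mer DNA library in Tris/NaCl/DTT/glycerol buffer at room temperature for 30 min. After washing, the pools were crosslinked with 0.1% formaldehyde, proximity-ligated with BsaI/T4 ligase for 1 h at 37 °C, PCR-amplified and sequenced on an Illumina NextSeq500.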
# ELK1 = molecular target: T2, ELK1 (Homo sapiens, UniProt P19419 1-428)
# T2 sequence: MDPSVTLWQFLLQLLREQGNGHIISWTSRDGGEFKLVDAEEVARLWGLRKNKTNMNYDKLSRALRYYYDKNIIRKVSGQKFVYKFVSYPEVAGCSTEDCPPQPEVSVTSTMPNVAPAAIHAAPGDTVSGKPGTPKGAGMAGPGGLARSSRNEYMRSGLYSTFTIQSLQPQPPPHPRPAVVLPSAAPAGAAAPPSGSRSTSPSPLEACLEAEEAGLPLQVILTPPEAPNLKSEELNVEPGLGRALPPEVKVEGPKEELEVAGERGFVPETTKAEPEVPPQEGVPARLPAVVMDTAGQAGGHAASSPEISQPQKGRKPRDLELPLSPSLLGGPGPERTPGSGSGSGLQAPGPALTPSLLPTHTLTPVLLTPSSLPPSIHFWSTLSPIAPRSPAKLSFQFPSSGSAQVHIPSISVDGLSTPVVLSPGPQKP
# Procedure, shortened: as §1
# GABPA = molecular target: T3, GABPA (Homo sapiens, UniProt Q06546 1-454)
# T3 sequence: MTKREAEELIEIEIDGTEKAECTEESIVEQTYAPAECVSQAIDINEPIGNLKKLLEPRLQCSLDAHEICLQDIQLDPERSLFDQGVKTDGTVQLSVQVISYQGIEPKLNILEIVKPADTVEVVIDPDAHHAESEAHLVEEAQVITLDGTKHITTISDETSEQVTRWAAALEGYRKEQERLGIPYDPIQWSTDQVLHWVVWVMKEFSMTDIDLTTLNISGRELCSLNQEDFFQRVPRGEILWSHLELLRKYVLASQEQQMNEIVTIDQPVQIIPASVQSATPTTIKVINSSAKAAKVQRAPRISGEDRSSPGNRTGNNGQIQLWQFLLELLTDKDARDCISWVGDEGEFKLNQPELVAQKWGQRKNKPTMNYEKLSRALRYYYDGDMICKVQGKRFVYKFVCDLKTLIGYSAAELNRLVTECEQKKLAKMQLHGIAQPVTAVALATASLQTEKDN
# Procedure, shortened: as §1
# ERG = molecular target: T4, ERG (Homo sapiens, UniProt P11308 1-479)
# T4 sequence: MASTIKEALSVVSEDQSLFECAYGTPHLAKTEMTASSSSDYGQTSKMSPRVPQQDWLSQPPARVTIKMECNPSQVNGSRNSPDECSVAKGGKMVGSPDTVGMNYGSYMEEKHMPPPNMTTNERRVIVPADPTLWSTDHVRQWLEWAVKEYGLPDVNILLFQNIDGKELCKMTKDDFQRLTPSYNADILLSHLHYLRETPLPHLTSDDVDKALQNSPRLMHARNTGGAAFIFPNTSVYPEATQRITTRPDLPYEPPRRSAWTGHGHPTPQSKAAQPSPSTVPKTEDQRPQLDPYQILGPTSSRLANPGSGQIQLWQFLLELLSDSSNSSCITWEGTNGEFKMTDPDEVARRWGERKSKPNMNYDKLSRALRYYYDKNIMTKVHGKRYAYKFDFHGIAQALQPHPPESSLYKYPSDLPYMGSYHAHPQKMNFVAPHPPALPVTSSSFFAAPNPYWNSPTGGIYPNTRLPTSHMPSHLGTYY
# Procedure, shortened: as §1
# ELF1 = ELF1 (Homo sapiens, UniProt P32519 1-619)
# Procedure, shortened: as §1
# EHF = molecular target: T5, EHF (Homo sapiens, UniProt Q9NZC4 1-300)
# T5 sequence: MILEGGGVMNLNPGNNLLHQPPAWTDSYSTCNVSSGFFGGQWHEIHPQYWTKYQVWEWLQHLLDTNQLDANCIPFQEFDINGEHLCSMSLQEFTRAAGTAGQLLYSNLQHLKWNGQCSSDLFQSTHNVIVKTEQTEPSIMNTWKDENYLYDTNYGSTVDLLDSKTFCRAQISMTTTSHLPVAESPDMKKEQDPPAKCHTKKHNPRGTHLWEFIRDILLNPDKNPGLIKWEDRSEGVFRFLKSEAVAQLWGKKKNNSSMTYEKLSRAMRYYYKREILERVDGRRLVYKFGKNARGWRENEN
# Procedure, shortened: as §1
# SPI1 = SPI1 (Homo sapiens, UniProt P17947 1-270)
# Procedure, shortened: as §1
# SPIB = SPIB (Homo sapiens, UniProt Q01892 1-262)
# Procedure, shortened: as §1
# ELK3 = molecular target: T6, ELK3 (Homo sapiens, UniProt P41970 1-407)
# T6 sequence: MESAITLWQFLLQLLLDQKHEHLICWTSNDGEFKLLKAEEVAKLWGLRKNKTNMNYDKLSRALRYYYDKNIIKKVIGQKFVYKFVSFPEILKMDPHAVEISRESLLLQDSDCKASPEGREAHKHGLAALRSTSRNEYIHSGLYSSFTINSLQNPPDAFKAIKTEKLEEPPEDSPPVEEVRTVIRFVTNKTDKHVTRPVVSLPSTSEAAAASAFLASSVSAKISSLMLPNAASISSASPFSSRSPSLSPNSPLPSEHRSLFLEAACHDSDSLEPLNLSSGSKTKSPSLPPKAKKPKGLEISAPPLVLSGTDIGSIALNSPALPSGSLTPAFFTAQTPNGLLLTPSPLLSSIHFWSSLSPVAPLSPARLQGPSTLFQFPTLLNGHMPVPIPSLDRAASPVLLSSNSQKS
# Procedure, shortened: as §1
# ELF1, sequence (P32519 whole entry): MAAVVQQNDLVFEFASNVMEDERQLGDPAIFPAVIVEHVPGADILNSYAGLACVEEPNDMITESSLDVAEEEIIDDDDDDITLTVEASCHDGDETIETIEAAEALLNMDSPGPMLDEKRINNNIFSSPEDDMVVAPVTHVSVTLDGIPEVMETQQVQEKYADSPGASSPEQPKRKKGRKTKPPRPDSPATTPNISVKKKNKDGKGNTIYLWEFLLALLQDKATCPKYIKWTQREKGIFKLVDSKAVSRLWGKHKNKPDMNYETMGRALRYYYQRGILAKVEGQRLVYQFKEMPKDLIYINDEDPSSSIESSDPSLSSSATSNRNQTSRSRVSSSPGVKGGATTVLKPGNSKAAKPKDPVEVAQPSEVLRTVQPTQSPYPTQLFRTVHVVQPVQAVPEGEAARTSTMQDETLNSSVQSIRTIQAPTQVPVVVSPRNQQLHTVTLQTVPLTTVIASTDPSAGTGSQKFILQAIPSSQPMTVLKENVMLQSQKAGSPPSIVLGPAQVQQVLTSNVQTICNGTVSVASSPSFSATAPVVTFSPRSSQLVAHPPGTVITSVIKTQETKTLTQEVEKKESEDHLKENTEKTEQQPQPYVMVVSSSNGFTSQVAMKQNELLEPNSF
# SPIB, sequence (Q01892 whole entry): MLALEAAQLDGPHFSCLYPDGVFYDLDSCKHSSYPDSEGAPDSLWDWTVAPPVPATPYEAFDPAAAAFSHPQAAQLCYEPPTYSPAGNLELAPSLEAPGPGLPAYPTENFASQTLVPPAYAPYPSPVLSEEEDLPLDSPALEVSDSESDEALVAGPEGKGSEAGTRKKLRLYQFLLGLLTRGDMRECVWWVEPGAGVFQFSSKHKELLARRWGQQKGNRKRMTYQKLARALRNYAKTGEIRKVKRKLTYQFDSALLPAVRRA
sequence,measurement,setting,value
GCGTTC,binding signal,FLI1,"1.07 fold enrichment (6-mer frequency, TF over GST control)"
same,binding signal,ELK1,"1.06 fold enrichment (6-mer frequency, TF over GST control)"
same,binding signal,GABPA,"1.08 fold enrichment (6-mer frequency, TF over GST control)"
same,binding signal,ERG,"1.03 fold enrichment (6-mer frequency, TF over GST control)"
same,binding signal,ELF1,"1.12 fold enrichment (6-mer frequency, TF over GST control)"
same,binding signal,EHF,"1.06 fold enrichment (6-mer frequency, TF over GST control)"
same,binding signal,SPI1,"1.08 fold enrichment (6-mer frequency, TF over GST control)"
same,binding signal,SPIB,"1.12 fold enrichment (6-mer frequency, TF over GST control)"
same,binding signal,ELK3,"1.13 fold enrichment (6-mer frequency, TF over GST control)"
